Screening results (PubChem)
uPA generation = inhibitors of cell surface uPA generation; cell surface uPA generation assay, qHTS; Potency, µM (highest dose often 38.3 µM), without a hit: at the top dose activity change, negative = inhibition, hits mostly inhibitors; 330,000 compounds, 0.31% hits; AID 540303; active = well fitted inhibition curve with a large enough effect; inconclusive = small, poorly fitted or top-dose-only effect; inactive = no such curve, though single readings can be large or run the other way; tested in mouse RAW 264.7 cells; also: potency is read from the fitted curve at half-maximal effect; nearly all actives have a fitted effect of over 55% in size
DT40 TDP1 no CPT = qHTS for Inhibitors of human tyrosyl-DNA phosphodiesterase 1 (TDP1): qHTS in cells in absence of CPT | 420,000 compounds, 15% hits | AID 686978, 2013 | DT40 Tdp1-/- hTDP1 cells, no CPT, ATP luminescence, 48 h | Potency, µM (doses to about 46.2 µM), inactives show at the highest dose activity change, negative = growth inhibition, actives largely listed as inhibitors; also: potency is read from the fitted curve at half-maximal effect; nearly all actives have a fitted effect of over 55% in size
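Cells were dispensed at 400 per well, compounds added by pin tool, plates incubated ≥48 hr at 37 °C, then CellTiter-Glo added for 30 min at room temperature before luminescence reading. Line: DT40 Tdp1-/- complemented with hTDP1; camptothecin omitted.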
HT1080 IDH1KD tx = kills HT-1080 cells with IDH1 knockdown; HT-1080 IDH1 knockdown viability, ATP luminescence, 48 h; Potency, µM (highest dose often 46.1 µM), without a hit: at the top dose activity, negative = toxicity, most hits filed as cytotoxic; 360,000 compounds, 2% hits; AID 686971;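 also: potency is read from the fitted curve at half-maximal effect; 0% = DMSO wells and -100% = cell-free medium wells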
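Knockdown cells (IDH1KD HT-1080) received compounds 2 h after plating at 750 cells/well and were kept 48 h at 37 °C in 5% FBS RPMI. A CellTiter-Glo luminescence read gave % activity for curve fitting.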
DT40 TDP1 CPT = DT40-hTDP1 cell growth loss with CPT; chicken DT40 Tdp1-/-;hTDP1 cells + 20 nM CPT, ATP luminescence, 48 h; Potency, µM (top dose mostly 46.2 µM), without a hit: top-dose activity change, negative = growth inhibition, most hits filed as inhibitors; 420,000 compounds, 12% hits; also: potency is read from the fitted curve at half-maximal effect; nearly all actives have a fitted effect of over 55% in size
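Chicken DT40 Tdp1-/- cells stably complemented with human TDP1 were seeded at 400 cells/well in medium containing 20 nM camptothecin, exposed to pin-transferred compounds, and grown at 37 °C for at least 48 hr. Viability was read as ATP luminescence.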
IL1B secr inh = blocks inflammasome-driven IL-1 beta release | THP-1 LPS/ATP IL-1B secretion, AlphaLISA, 16 h; hits give low values | activity change, % at 57.5 µM | 360,000 compounds, 4.7% hits; in the data active = activity change below about -50%; inconclusive = mostly about -30% to -49%
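THP-1 cells pretreated 1 hr with compounds (up to 57.5 uM final), then stimulated with LPS (250 ng/mL final) plus ATP (1.25 mM final); secreted IL-1B measured by AlphaLISA after 16 hr, decreased signal indicating inhibition.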
HT1080NT lethal = kills 2HG-producing HT-1080-NT fibrosarcoma cells; AID 686970; 360,000 compounds, 1.6% hits; HT-1080-NT fibrosarcoma viability, CellTiter-Glo ATP luminescence, 48 h; Potency, µM (highest dose often 46.1 µM), for the others: top-dose activity, negative = less viability, most hits filed as cytotoxic;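 also: NT is the 2HG producing partner of a matched IDH1 knockdown line; potency is read from the fitted curve at half-maximal effect; 0% = DMSO-treated cells and -100% = media-only wells without cells; nearly all actives have a fitted effect of over 55% in size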
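Viability by CellTiter-Glo luminescence after 48 h compound exposure at 37C of HT-1080-NT cells (750/well, RPMI, 5% FBS). % activity scaled between DMSO wells and medium-only wells, then curve-fitted and categorized by curve class.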
* marks the source's active call; other numbers are inactive results; ? = inconclusive; . = no result shown; [ ] = dose if it differs, or a comment. This is a sample that favours compounds with a hit; in the whole collection about 19% have one here. Unless noted, calls follow the shape of the dose curve; as a rule, active = well fitted curve in the direction sought with a large enough effect; inconclusive = small, poorly fitted or top-dose-only effect, or another doubt; inactive = no such curve, though single readings can be large; an effect the other way counts as inactive or inconclusive. Unless noted, % is scaled to controls: 0 for no effect and ±100 for the full control effect.

SMILES	uPA generation	DT40 TDP1 no CPT	HT1080 IDH1KD tx	DT40 TDP1 CPT	IL1B secr inh	HT1080NT lethal
O=[N+]([O-])c1ccc(S(=O)(=O)NCC(c2cccnc2)N2CCc3ccccc3C2)cc1 (stereo not drawn)	-1%	21µM*	-3%	?	4	5%
OC(c1cc(F)cc(Cl)c1)c1ncc(-c2ccccc2C(F)(F)F)[nH]1 (stereo not drawn)	.	?	-26%	?	21	?
COC1=C(N)C(=O)c2nc(C)ccc2C1=O	7%	7.3µM*	9%	5.2µM*	14	6%
COCC1CCCN(C(=O)c2ccc3oc(Cc4ccc(Cl)cc4)nc3c2)C1 (stereo not drawn)	1%	8.2µM*	-15%	23µM*	-10	5%
O=C(CCN1Cc2ccccc2C1)c1ccc2c(c1)OCCO2	-24%	5.2µM*	11µM*	3.7µM*	-90*	?
O/N=C\c1ccc2noc(-c3ccc(Cl)cc3)c2c1	-6%	-27%	-6%	-14%	25	-3%
CC(C)(C)NC(=O)C1c2ccccc2OCC(=O)N1Cc1ccccc1 (stereo not drawn)	.	-10%	16%	-4%	-6	4%
CC(C)N(Cc1ccccc1)CC(O)COc1ccc(S(=O)(=O)N2CCOCC2)cc1Cl (stereo not drawn)	2%	-27%	-11%	-26%	-11	-27%
C[C@@H](Nc1nc(Cl)nc2nc[nH]c12)c1ccccc1	.	16µM*	.	20µM*	.	.
COc1ccc(C(=O)C(=O)N2CCC(Cc3ccccc3)CC2)cc1OC	.	21µM*	-16%	?	-15	-14%
COC(=O)c1cc(NC(=O)COC(=O)C2CCC2)cc(C(=O)OC)c1	-2%	-2%	-5%	7%	44	-8%
COc1ccc(N2CCN(CCC(=O)c3ccc4ccccc4c3)CC2)cc1	?	15µM*	?	18µM*	?	?
CCCNC(=O)c1cnn(-c2ccc(C)c(C)c2)c1C1CCN(C(=O)OC(C)(C)C)CC1	.	23µM*	.	?	.	.
N=c1sccn1CC(=O)Nc1ccccc1Sc1ccccc1	2%	?	-20%	-21%	-55*	-7%
CCC(C)C1Nc2ccc(C(=O)NCCc3ccc(OC)c(OC)c3)cc2NC1=O (stereo not drawn)	?	?	?	16µM*	11	?
O=C(CSc1cn(CCNC(=O)c2cccs2)c2ccccc12)NC1CCCC1	0%	16µM*	0%	16µM*	-7	-1%
COc1ccc(Oc2cccc(Cl)c2CNC(=O)CCCC(=O)O)cc1	5%	-7%	1%	-1%	-5	2%
CC(=O)N1CCCC(c2cc(C(=O)Nc3ccccc3)no2)C1 (stereo not drawn)	.	?	-16%	-25%	2	-4%
Cc1ccc(C(=O)N/N=C/c2cc(Br)ccc2O)cn1	?	5.2µM*	?	4.1µM*	185	?
Cc1ccc(CN2C(=O)C(C)Sc3ccc(C#N)cc32)cc1 (stereo not drawn)	.	?	-8%	-20%	20	-16%
Cc1ccc(-n2c(O)c(/C=N/Nc3ccc(S(=O)(=O)N4CCOCC4)cc3[N+](=O)[O-])c3ccccc3c2=O)c(C)c1	-5%	12µM*	?	21µM*	-65*	12µM*
O=C1N(CCCl)c2ccc(Br)cc2C12OCCO2	0%	-18%	-13%	-7%	4	0%
CCOc1ccccc1NC(=O)/C=C/C(N)=O	?	4.1µM*	2.8µM*	4.1µM*	-103*	?
CC(=O)c1ccc(N2CCN(C(=S)Nc3cccc(F)c3)CC2)cc1	-6%	15µM*	?	?	-14	?
CCOC(=O)C1(Cc2ccccc2C)CCCN(S(=O)(=O)c2cccnc2)C1 (stereo not drawn)	.	16µM*	-7%	?	27	-16%
SMILES	uPA generation	DT40 TDP1 no CPT	HT1080 IDH1KD tx	DT40 TDP1 CPT	IL1B secr inh	HT1080NT lethal
CCOc1ccc(NC(=O)Nc2nnc(N3CCCCC3C)s2)cc1 (stereo not drawn)	.	23µM*	.	23µM*	.	.
COc1cccc(CNCCc2c[nH]c3ccccc23)c1OCc1ccc(F)cc1	-1%	15µM*	?	18µM*	-62*	21µM*
Cc1[nH]n(-c2ccccc2)c(=O)c1C=NCc1ccncc1	0%	0%	-14%	7%	14	-13%
COc1ccccc1CNC(=O)CCc1c(C)nc2cc(-c3ccccc3OC)nn2c1C	7%	?	-4%	?	-9	-6%
CC(C)(C)NC(=O)COC(=O)c1ccccc1Nc1ccc(SC(F)F)cc1	-11%	16µM*	-13%	?	13	-21%
Cc1cc2cc(C(c3nnnn3Cc3ccccc3)N3CCc4ccccc43)c(=O)[nH]c2cc1C (stereo not drawn)	.	?	-29%	?	8	-29%
CCC1C(=O)Nc2nc(-c3ccccc3)c(-c3ccccc3)n2N=C1C (stereo not drawn)	8%	23µM*	-1%[9.24 µM]	21µM*	-11	-1%
Cc1nc2ccccc2n1CSc1ccccc1	-9%	?	-21%	-29%	-13	0%
Cc1ccc(C2=NN(S(C)(=O)=O)C(c3ccc4nccnc4c3)C2)cc1 (stereo not drawn)	0%	-7%	2%	-20%	24	-2%
Cn1c(=O)c2c(nc(NCC(O)CO)n2CCc2ccccc2)n(C)c1=O (stereo not drawn)	6%	?	4%	-23%	13	0%
O=C(Nc1ccc2c(c1)CCO2)Nc1nnc([C@H]2C[C@H](O)[C@@H](CO)O2)s1	.	5%	?	-20%	25	28%
COC(=O)c1ccccc1-c1ccc(/C=C2\C(=O)N(c3ccccc3)N=C2c2ccccc2)o1	-2%	?	-2%	-20%	13	11%
CCOC(=O)C1(Cc2ccccc2)CCN(Cc2ccc(COC)o2)CC1	-1%	?	7%	12µM*	-10	0%
CCCN(CC(=O)Nc1ccccc1C)C(=O)/C=C/c1ccc(S(=O)(=O)N2CCCCCC2)cc1	-16%	21µM*	-24%	?	-16	-10%
CN1CCN(c2ccccc2NC(=O)c2ccc([N+](=O)[O-])cc2Cl)CC1	-2%	-35%	-6%	-24%	7	0%
